# About 14,000 (4.5%) of roughly 310,000 compounds showed an effect of 50% or more. Effects have a minus sign here. The sample holds strong results, similar compounds and a random draw of the others, so the mix is not that of the screen.
# Molecular target: human ether-à-go-go-related gene (hERG) potassium channel (human, UniProt Q12809)
# Experiment: primary screen, population patch clamp on CHO cells stably expressing hERG; higher = less effect of the substance
# 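Also: peak tail current of the secondary pulse compared with the same well before compound.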
# Chain of human ether-à-go-go-related gene (hERG) potassium channel (Q12809 whole entry, looked up): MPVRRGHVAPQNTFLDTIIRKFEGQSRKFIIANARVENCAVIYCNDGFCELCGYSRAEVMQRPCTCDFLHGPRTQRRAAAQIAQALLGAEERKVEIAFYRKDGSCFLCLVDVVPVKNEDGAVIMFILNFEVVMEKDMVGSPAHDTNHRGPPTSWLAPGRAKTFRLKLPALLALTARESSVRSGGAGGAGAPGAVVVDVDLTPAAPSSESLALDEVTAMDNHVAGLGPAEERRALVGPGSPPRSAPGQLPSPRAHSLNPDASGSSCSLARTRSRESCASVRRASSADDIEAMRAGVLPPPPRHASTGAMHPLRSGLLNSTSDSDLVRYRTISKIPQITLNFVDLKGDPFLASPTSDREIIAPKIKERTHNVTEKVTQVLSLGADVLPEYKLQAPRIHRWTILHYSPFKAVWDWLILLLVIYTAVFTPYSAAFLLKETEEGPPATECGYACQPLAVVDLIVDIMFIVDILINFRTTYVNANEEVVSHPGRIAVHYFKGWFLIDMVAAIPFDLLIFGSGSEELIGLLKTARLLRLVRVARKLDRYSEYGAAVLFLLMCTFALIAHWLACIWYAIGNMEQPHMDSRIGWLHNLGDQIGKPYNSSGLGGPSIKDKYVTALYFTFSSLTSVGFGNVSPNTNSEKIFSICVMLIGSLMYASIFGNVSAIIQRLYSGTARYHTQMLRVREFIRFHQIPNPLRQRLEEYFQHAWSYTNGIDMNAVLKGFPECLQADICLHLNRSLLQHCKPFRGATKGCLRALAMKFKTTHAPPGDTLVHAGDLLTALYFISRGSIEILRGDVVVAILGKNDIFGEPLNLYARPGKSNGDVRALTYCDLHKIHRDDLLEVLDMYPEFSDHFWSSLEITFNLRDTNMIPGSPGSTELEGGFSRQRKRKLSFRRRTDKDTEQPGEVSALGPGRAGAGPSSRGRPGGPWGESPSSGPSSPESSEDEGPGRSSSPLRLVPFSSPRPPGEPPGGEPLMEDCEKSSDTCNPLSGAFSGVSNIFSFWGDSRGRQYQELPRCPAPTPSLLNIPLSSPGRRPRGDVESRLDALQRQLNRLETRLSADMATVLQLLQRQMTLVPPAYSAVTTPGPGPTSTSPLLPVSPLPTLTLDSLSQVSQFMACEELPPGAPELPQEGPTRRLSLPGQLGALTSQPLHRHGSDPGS
row,SMILES,"hERG current change (%, negative = inhibition) at 10uM [%]"
1,O=C(NCCN1CCOCC1)c1ccc2c(c1)N(Cc1ccc(F)cc1)C(=O)CS2,0.414
2,CC(C)N(CCCNC(=O)Cn1ncc2c([nH]c3ccccc32)c1=O)Cc1ccccc1,-48.1
3,COc1ccc(CCNC(=O)C2CC3Cn4c(nc5cc6ccccc6cc54)C3N2C)cc1 (centres unmarked),-43.7
4,CCOc1ccccc1NC(=O)CCNS(=O)(=O)c1ccccc1,17.6
5,CCN(CC)CCNC(=O)c1cn(CC)c2ccc(S(=O)(=O)N3CCOCC3)cc2c1=O,14.6
6,COCCNc1nc(SCC(=O)N2CCN(c3ccccc3)CC2)nc2ccccc12,-86.9
7,CN(C)CCCN(C(=O)c1cccs1)c1nc2cc3c(cc2s1)OCO3.Cl,-56.8
8,COc1ccc(-n2c3c(c(=O)[nH]c2=O)C(NC(=O)c2ccncc2)(C(F)(F)F)C(=O)N3)cc1 (centres unmarked),18.1
9,CCCCn1c(NC(=O)c2ccco2)c(C(=O)OCC)c2nc3ccccc3nc21,-42.1
10,CCN(Cc1ccccc1)C(=O)COC(=O)CNC(=O)c1ccc(C)s1,1.42
11,COc1ccc(C(=O)c2coc3ccc(O)c(CN(C)C)c23)cc1,-57.9
12,CCC(Sc1nc2ccsc2c(=O)n1-c1ccc(Cl)c(C)c1)C(=O)NCc1ccco1 (centres unmarked),-16.8
13,COc1ccc(CCn2c(SCC(=O)Nc3cc(C)on3)nc3ccccc3c2=O)cc1OC,0.454
14,Cl.OCCN(Cc1ccccc1)CC(O)COc1ccc(-c2ccccc2)cc1 (centres unmarked),-28.3
15,O=C1N/C(=C\c2ccc(O)cc2)C(=O)c2ccccc21,-1.53
16,O=C(CSc1n[nH]c(=O)n1-c1cccnc1)N1CCOCC1,12
17,O=C(CSc1nnc(-c2ccco2)o1)NCC(=O)c1ccccc1,-4.72
18,NCCCC[C@H]1CN=C(N)N1CCCCC1CCCCC1,-3.84
19,CCOC(=O)C1CCN(C(=O)COc2ccc(Cl)cc2Cl)CC1,-40.7
20,CN(C)CCCNS(=O)(=O)c1cc(Cl)c(Cl)cc1Cl,-27.8
21,COc1ccc(C(=O)Nc2c3c(nn2-c2ccc([N+](=O)[O-])cc2)CS(=O)(=O)C3)cc1,-9.85
22,Cc1ccc(-c2nn(-c3ccccc3)cc2/C=C2\SC(=S)N(CCCCCC(=O)O)C2=O)o1,15.1
23,CC(C)(C)NC(=O)NC(=O)CN1C(=O)NC(C)(c2ccccc2)C1=O (centres unmarked),15.8
24,Cc1cc(C)c(NC(=O)Nc2ccccc2)c(C)n1,23.4

row,SMILES,"hERG current change (%, negative = inhibition) at 10uM [%]"
1,COc1ccc(OC)c(S(=O)(=O)n2cnc3ccccc32)c1,-5.26
2,O=C(CSc1nc2ccccc2c(=O)n1Cc1ccco1)N1CCCC1,-77.1
3,COc1cc2c(cc1OC)-c1cc(Nc3ccccc3)nc(=O)n1CC2,-64.1
4,O=C(O)CC1S/C(=N\N=C2CCCCCC2)N(c2ccccc2)C1=O (centres unmarked),9.08
5,CC(=O)c1ccc(NC(=O)N2CCCC(C(=O)c3ccc4c(c3)OCO4)C2)cc1 (centres unmarked),-16.4
6,Cc1ccc(C(=O)C2CCN(CC(=O)N3CCN(c4ccc(F)cc4)CC3)CC2)cc1,-73.7
7,Cc1nn(C2CCS(=O)(=O)C2)c(Cl)c1/C=C/C(=O)OCC(=O)N(C)C (centres unmarked),11.3
8,COc1ccccc1N1CCN(S(=O)(=O)c2cn(C)nc2C)CC1,-2.6
9,Cc1ccc(-c2noc(C3CCCN(C(=O)c4cccc([N+](=O)[O-])c4)C3)n2)o1 (centres unmarked),-65
10,CN(CCc1ccccn1)C(=O)CCC1CCCN(C(=O)NC2CCCCC2)C1 (centres unmarked),17.4
11,COc1ccc(C(=O)/C=C/C(=O)N(Cc2ccccc2)C(C(=O)NC2CCCCC2)c2ccncc2)c(O)c1 (centres unmarked),-19.3
12,Brc1ccc(OCc2nc(-c3ccccn3)n[nH]2)cc1,-3.04
13,COc1cc2c(cc1OC)C(C(=O)NCc1cccnc1)C(c1cccnc1)N(C)C2=O (centres unmarked),9.05
14,O=C(Cn1cc2c(n1)CCCC2)Nc1ccccc1Br,1.06
15,COc1ccc(-n2cc(-c3ccc(Br)cc3)[nH]c2=S)cc1,18
16,Cc1ccc(NC(=O)Nc2cccc(Cl)c2)c(C(=O)O)c1,19.6
17,Cc1ccc(SCCCCN2CCOCC2)cc1.Cl,-24.6
18,COc1ccc(C(C)(C)C)cc1NC(=O)C1C2C=CC(C2)C1C(=O)O (centres unmarked),12.5
19,COc1ccc(C(=O)CCC(=O)N2CCN(c3ccccc3)CC2)cc1,-9.62
20,COc1ccc(C(=O)Nc2nc3ccccc3[nH]2)cc1S(=O)(=O)N1CCCC1,-52.8
21,CCN1CCN(C(c2cccs2)C(C)NC(=S)Nc2cccc(C)c2C)CC1 (centres unmarked),-72.9
22,COCCCNCCCOc1ccc(C(C)(C)c2ccccc2)cc1.O=C(O)C(=O)O,-19.9
23,CC1CCCCN1S(=O)(=O)c1ccc2[nH]c(=O)cc(C(=O)NCCCN3CCCCCC3)c2c1 (centres unmarked),17

# — PMC4336329 (PLoS ONE, 2015)
